Vif inh: HIV Vif self-association inhibitors, primary screen, imaging, HEK293T, single point. actives 0.35% (n = 340,000). inhibition, % at 7.49 µM. AID 602346, 2012. HEK293T cells, Vif self-association by quenched fluorescence, 24 h; in the data active = inhibition above about 50%, passing the limit was not always enough
FGF22 binding: binders of human FGF22 protein, primary screen, FGF22 synaptogenesis inhibitor project, biophysical, thermal shift, single point | recombinant FGF22 thermal shift, SYPRO orange fluorescence; percent of sucrose octasulfate shift, DMSO zero | actives 1.5% (n = 340,000) | Fibroblast growth factor 22 (Homo sapiens), Q9HCT0 | activity (Tm shift, normalised), % at 9.99 µM | AID 651658, 2012;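 active = mean Tm shift, scaled 0 neutral to 100 positive control, at about 1.3% or above, every replicate too, limit read from the data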
Target sequence (Q9HCT0 whole entry, looked up): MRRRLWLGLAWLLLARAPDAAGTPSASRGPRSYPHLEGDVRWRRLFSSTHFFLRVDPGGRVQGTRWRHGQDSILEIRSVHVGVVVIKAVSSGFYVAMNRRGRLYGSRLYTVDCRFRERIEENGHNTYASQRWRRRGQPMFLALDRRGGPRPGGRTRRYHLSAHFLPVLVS
F508del corr: F508del CFTR correction, initial screen, CFBE line, single point. CFBE cells, YFP halide quenching; stimulated with forskolin plus potentiator P3; % fluorescence drop versus neutral controls. activity (quench increase), % at 7.58 µM. actives 0.36% (n = 350,000). AID 720511, 2013;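 active = mean added fluorescence quench of at least 8% versus neutral control, with both replicates also reaching 8%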;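 note: cells transiently co-express mutant CFTR-F508del with the halide-sensitive YFP; corrector assay measuring rescue of mutant channel to the surface after 24 h compound exposure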
Active calls of the source: *; nt = not tested or not shown. The list is not random: actives were taken first. Their share in the collection is about 1.7%.

SMILES	Vif inh	FGF22 binding	F508del corr
O=c1n(-c2ccccc2)c(=O)n2n1CC(COc1ccccc1)=C1[C@@H](CCc3ccccc3)OB(O)C[C@@H]12	nt	0.3	-2.5
O=C1OCC2=C1C(c1ccc(F)cc1)c1cc3c(cc1N2)OCO3 (configuration not stated)	33.2	43.5*	-2.0
CC1CN(C(=O)c2cccc(S(=O)(=O)N3CCN(c4ccc(F)cc4)CC3)c2)CC(C)O1 (configuration not stated)	-10.0	0.0	-0.2
O=C1c2ccccc2C(=O)c2c1cccc2N1CCCC1	8.8	0.3	8.0*
COc1ccc(CN(C(=O)c2ccc(CN3CCOCC3)o2)C(C(=O)NCC2CCCO2)c2ccc(F)cc2)cc1 (configuration not stated)	-5.0	0.1	3.6
CCc1c(C)nc2ncnn2c1NCCc1ccc(OC)cc1	nt	0.1	10.6*
O=C([C@H]1[C@H](CO)[C@H]2Cn3c(cccc3=O)[C@H]2N1C(=O)CC1CC1)N1CCc2ccccc2C1	nt	0.2	1.4
COCCn1nnnc1C(c1ccccc1OC)N1CCN(C(=O)c2ccco2)CC1 (configuration not stated)	1.0	2.1*	1.3
COc1ccc(-c2cc(C(=O)N3CCN(c4ccccn4)CC3)c3ccccc3n2)cc1	-15.1	nt	nt
COc1ccc(NC(=O)CSc2ccccc2)cn1	23.0	43.4*	0.9
Cn1nnnc1Sc1ncnc2scc(-c3ccc(Br)cc3)c12	11.2	0.1	-3.5
C[C@H](CO)N1C[C@H](C)[C@@H](CN(C)Cc2ccncc2)Oc2ccc(NC(=O)C3CC3)cc2C1=O	nt	nt	2.0
CCCN1C(=O)/C(=C/c2ccc(N3CCCC3)c(C)c2)NC1=S	147.1*	nt	nt
COC(=O)[C@H]1[C@H](CO)[C@H]2Cn3c(ccc(-c4cccc(F)c4)c3=O)[C@H]2N1C(C)=O	nt	-0.1	-0.8
Cc1ccc(S(=O)(=O)NC2CCN(Cc3cccc(OCCO)c3)CC2)cc1	nt	-0.4	-1.1
O=C(C1CCC1)N1C[C@@H]2[C@H](c3ccccc31)[C@H](CO)N2C(=O)Nc1cccc(F)c1	nt	-0.3	4.5
CC(=O)N1[C@H](CNC(=O)CN2CCOCC2)[C@H](c2ccccc2)[C@@H]1CO	nt	nt	-1.4
C/C(O)=C(\C#N)c1nc2ccccc2[nH]1	51.1*	nt	nt
C=C(C)C(=O)N1CC2(CC(c3cccc(NC(=O)CC)c3)=NO2)C[C@H]1C(N)=O (some centres not stated)	10.5	nt	nt
NC(=O)[C@@H]1CCCN1Cc1nc(-c2ccc(C(F)(F)F)cc2)no1	-11.6	43.0*	-3.5
COc1ccccc1-c1nnc(SC(C(=O)c2c[nH]c3ccccc23)c2ccccc2)n1C (configuration not stated)	-5.3	-0.2	-2.2
Cc1sc2ccccc2c1CNC[C@H]1O[C@@H](n2ccc(N)nc2=O)[C@H](O)[C@@H]1O	nt	-0.1	1.6
COc1cc2c3c(c1OC)C1(C=CC(=O)C=C1)CC3N(C(=O)CCC(=O)O)CC2 (configuration not stated)	-4.2	-0.1	-0.7
CC1=NN(c2ccccc2)C(=O)/C1=C\c1cn(-c2ccccc2)nc1C	-11.0	0.2	-4.5
Cc1cc(C(=O)N/N=C/c2ccc[nH]2)no1	-2.6	nt	nt
SMILES	Vif inh	FGF22 binding	F508del corr
O=C(Nc1ccc(NC(=O)c2cccs2)cn1)c1ccccc1	-2.0	43.2*	-0.9
O=C1Nc2ccccc2C1=NN1CCCCCC1	13.4	nt	-5.3
CC(C)NC(=O)N(C)C[C@H]1OCCCC[C@@H](C)Oc2ccc(NC(=O)Cc3ccccc3)cc2C(=O)N([C@H](C)CO)C[C@@H]1C	nt	-0.1	-0.8
COc1ccc(Br)cc1/C=C/C(=O)NCC(=O)O	2.4	43.5*	-0.8
CN(C)C(=O)c1ccc(-c2ccc(C3[C@H]4CNC[C@@H]3N4S(=O)(=O)c3ccc(Cl)cc3)cc2)cc1 (some centres not stated)	nt	-0.3	0.4
Cc1noc(C)c1NC(=O)Nc1ccc2c(c1)CC(=O)N([C@@H](C)CO)C[C@H](C)[C@@H](CN(C)S(=O)(=O)c1cn(C)cn1)O2	nt	-0.3	-6.1
O=C(NCC[C@@H]1CC[C@H](NC(=O)C2CC2)[C@@H](CO)O1)Nc1ccc(Cl)cc1	nt	0.1	-0.7
COC(=O)c1ccc(C2C(C#N)=C(N)Oc3cc(N)ccc32)cc1 (configuration not stated)	9.2	-0.4	1.4
C[C@@H]1CN([C@@H](C)CO)C(=O)c2cc(-c3ccccc3F)cnc2O[C@@H]1CN(C)C	nt	0.0	-1.7
COc1ccc(CCC(=O)O)c(C(CC(=O)O)C(=O)O)c1OS(=O)(=O)c1ccc(C)cc1 (configuration not stated)	-2.6	1.6*	-0.5
O=C(Cc1ccccc1)N[C@@H]1CC[C@H](CC(=O)N2CCCCC2)O[C@@H]1CO	nt	-0.4	2.3
C[C@H](CO)N1C[C@H](C)[C@H](CN(C)C(=O)Nc2cccc3ccccc23)Oc2ccc(NS(=O)(=O)c3cccs3)cc2C1=O	nt	-0.5	-1.9
O=C(O)c1cccnc1Nc1ccc(Cl)cc1	-4.2	42.2	3.3
CCN(CC)c1ccc2c(cc1=O)[C@@H](NC)CCc1cc(OC)c(OC)c(OC)c1-2	nt	0.0	9.5*
COc1ccc2c3c(n(C)c2c1)[C@H](CO)NCC31CN(Cc2ccncc2)C1	nt	0.0	0.9
CCc1ccc(-c2cc(C(=O)N/N=C/c3ccco3)[nH]n2)cc1	-6.0	43.2*	-3.2
CCCNC(=O)C[C@@H]1CC[C@@H]2[C@H](COc3ccc(NC(=O)c4cccc(F)c4)cc3C(=O)N2C)O1	nt	-0.1	0.0
CC1(C)C2CC=C(/C=N/NC(=O)c3ccccc3Br)C1C2 (configuration not stated)	3.2	43.4*	0.8
Cc1cc(C)nc(NS(=O)(=O)c2ccc(NC(=O)c3ccc(S(=O)(=O)N(C)C)cc3)cc2)n1	-4.8	0.0	nt
S=C(NCCc1ccccc1)Nc1nccs1	-13.3	0.1	9.2*
COc1ccccc1-c1cnc2c(c1)C(=O)N([C@H](C)CO)C[C@H](C)[C@H](CN(C)C(C)=O)O2	nt	0.1	-1.1
C[C@@H]1CN([C@@H](C)CO)C(=O)Cc2cc(N(C)C)ccc2O[C@@H]1CN(C)Cc1ccccc1	nt	-0.4	10.3*
C[C@H](CO)N1C[C@H](C)[C@H](CN(C)Cc2ccc(C(=O)O)cc2)Oc2ccc(NS(=O)(=O)c3ccc(Cl)cc3)cc2C1=O	nt	-0.1	0.7
NCCOc1ccccc1OCCN	0.1	-0.1	-1.6
Cc1cc(NC(=O)c2ccc3[nH]c(C)c(C)c3c2)ccn1	-11.9	-0.1	3.2
